For 40 compounds, growth results are on record in PubChem BioAssay (NCI).

The panel holds about 83,000 compounds, 20% with a hit somewhere; the sample as a whole holds those more often.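 Single-concentration screen, 48 h exposure, 96-well plates. Endpoint: percent growth. Below 10 = active.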 Unmarked numbers belong to inactive results. The source made the active and inactive calls.

The test system of this assay is T-47D breast. The experiment in a line: NCI-60 one-dose screen, 48 h (100 = growth as untreated, 0 = no growth, -100 = all killed). To be noted: 10 µM unless noted.
For the compound `Cc1ccc(-c2csc(NC(=O)CN3CCN(c4cc5c(cc4F)c(=O)c(C(=O)O)cn5C4CC4)CC3)n2)cc1`, the growth was 6.74% (active).

Regarding `O=C(Nc1ccc(-c2nc(N3CCOCC3)c3cccn3n2)cc1)Nc1cccnc1`, the growth was -24.8% (active).

As to `CC(=O)OC[C@]12CCC(C)(C)C[C@H]1[C@@]1(O)[C@H](O)C[C@@H]3[C@@]4(C)CCCNC(C)(C)[C@@H]4CC[C@@]3(C)[C@]1(C)CC2`, the growth is 104%.

On to `Cn1ccnc1C(=O)C(=O)Nc1ccc(CC(=O)Nc2ccccc2)cc1`, for which the growth is 112%.

As for `O=[N+]([O-])c1ccc(-c2nc(N3CCOCC3)c3c4c(sc3n2)CCCC4)cc1`, the growth is 83.5%.

`O=C1/C(=C\c2cn(-c3ccccc3)nc2-c2ccc(-c3cccs3)cc2)CCc2ccccc21`: the growth was 66.4%.

For the compound `Cc1ccc(-c2cc(-c3ccc(Cl)cc3)nc(NC(=O)c3cccnc3)n2)cc1`, the growth is 96.3%.

For `C[C@@H]1CCC[C@H]1CC(N)C(=O)O` (stereo not given in full), the growth is 106%.

Consider `CSc1nnc(-c2cnn3c2NC(c2ccccc2)C3)n1-c1ccc(C(F)(F)F)cc1` (stereo not given), for which the growth was 54.2%.

`COc1ccccc1Nc1nc2c(s1)C1=CC[C@H]3[C@@H]4CC[C@H]([C@H](C)CCCC(C)C)[C@@]4(C)CC[C@@H]3[C@@]1(C)CC2`: the growth is 105%.

On to `CCOC(=O)c1ccc2[nH]c(O)c(C(=Nc3ccc(N(C)C(=O)CN4CCN(C)CC4)cc3)c3ccccc3)c2c1`, for which the growth was 21.6%.

Turning to `COc1ccc(-c2nnc(-c3ccc4c(c3)nc(-c3ccncc3)n4C3CCCCC3)o2)cc1`, the growth is 30.8%.

As for `CCCCCCC1(C)NCCO1` (stereo not given), the growth is 108%.

Take `O=C(CCCCCCN1CC(=O)N2[C@H](c3cc(Br)cs3)c3[nH]c4ccccc4c3C[C@H]2C1=O)NO`: the growth was 17.3%.

`C=CCn1c(SCC(=O)Nc2ccc(C(=O)/C=C/c3cc4cc(OC)ccc4nc3Cl)cc2)nnc1-c1ccc(Br)cc1`: the growth is 77.7%.

Take `O=C(COc1ccc(-c2nc3ccccc3[nH]2)cc1)N=Nc1c(O)[nH]c2ccc(Cl)cc12`: the growth was 65.4%.

In the case of `Cc1cc(=O)[nH]c2c(C#N)cnn12`, the growth is 99.6%.

Regarding `O=C1Nc2ccc(I)cc2C1=O`, the growth was 106%.

In the case of `Fc1ccc(Nc2nc3nonc3nc2Nc2ccc(I)cc2)cc1`, the growth is -26.7% (active).

For `CN1CCN(Cc2ccc3c(NNC(=O)c4ccccc4)nc4cc(F)ccc4n23)CC1`, the growth was 24.7%.

With `O=C(Nn1c2c(sc1=NCc1ccccc1)C(=O)c1ccccc1C2=O)c1cc2ccc1CCc1ccc(cc1)CC2`, the growth was 35.1%.

Consider `Cc1cc2c(O)c(-c3cccc(Cl)c3)c3sc(=O)oc3c2cc1C`, for which the growth was 14.8%.

`CC12CCC3c4ccccc4CCC3(CO1)C2` (stereo not given): the growth is 101%.

Regarding `O=C(Cn1cc(CN2CCCCCC2)nn1)Nc1ccc2c(ccn2Cc2ccccc2)c1`, the growth is 69.8%.

For `COc1cc(OC)cc(C2=C3CC[C@@H]4[C@H](CC[C@]5(C)C(=O)CC[C@@H]45)C3=CC3C(O)c4cccnc4N4C(=O)COC234)c1` (stereo not given in full), the growth was 107%.

In the case of `O=C(Cn1c(-c2ccc([N+](=O)[O-])cc2)nc2ccccc21)NNC(=O)c1cccnc1`, the growth is 71.2%.

For the compound `CCNc1nc(-c2ccc(Cl)c(OC)c2)c(-c2ccnc(NCCCNS(=O)(=O)c3ccc(Cl)cc3)n2)s1`, the growth is 37.4%.

Take `COc1ccc2c(O)c(/C=C3\N=Nc4ccccc43)oc2c1C[C@@H]1CCNC[C@H]1F`: the growth is 94.3%.

`CC(C)(C)[Si](C)(C)O[C@H]1C(=O)C=CN2CC=C[C@@H]12`: the growth was 92% [100 µM].

As to `CN1CCN(Cc2ccc(NC(=O)c3cncc(C#Cc4cnc(N)c5ccccc45)c3)cc2C(F)(F)F)CC1`, the growth was -60.6% (active).

Regarding `CC(C)N1CN2C(=S)NC3C2N(C1)C(=S)N3C` (stereo not given), the growth was 92.4%.

Turning to `COc1ccc(C(=O)Nc2cccc(C3CC(=O)c4c(cc(OC)c(OC)c4OC)O3)c2)cc1` (stereo not given), the growth was 7.66% (active).

Regarding `O=c1oc2ccc([N+](=O)[O-])cc2cc1Br`, the growth was 101%.

With `CCOC(=O)c1cc2c(=O)oc3ccccc3c2oc1=O`, the growth is 107%.

Turning to `Clc1ccc(Sc2cnc(-c3ccccc3)o2)cc1`, the growth is 84.6%.

In the case of `CN(C)c1ccc(/C=C/C(=O)c2ccc(-n3cc(CN4CCN(c5cc6c(cc5F)c(=O)c(C(=O)O)cn6C5CC5)CC4)nn3)cc2)cc1`, the growth is 76.8%.

`Oc1ccc(CCn2c(O)c(/C=C3\CN=c4ccccc4=N3)sc2=S)cc1`: the growth is 39.8%.

For the compound `COC1C[C@H](O[C@@H]2C[C@H](O[C@@H]3C[C@H](O[C@@H]4C(=O)c5c(cc6cc(O[C@H]7C[C@@H](O[C@H]8C[C@@H](O)[C@H](O)C(C)O8)[C@H](O)C(C)O7)c(C)c(O)c6c5O)C[C@H]4C(OC)C(=O)[C@@H](O)[C@@H](C)O)OC(C)[C@H]3O)OC(C)[C@@H]2O)OC(C)[C@@H]1O` (stereo not given in full), the growth was -4.81% (active).

Regarding `C[C@H](NC(=O)[C@@H](C)N)[C@H](Oc1ccc2c(cnn2-c2ccc(F)cc2)c1)c1ccc2c(c1)OCCO2`, the growth is 36.2%.

For the compound `CCc1ccc(Oc2cn[nH]c2-c2ccc(OCCc3ccc(F)cc3)cc2O)cc1`, the growth is 34.5%.
